KKLEB cytotox: reduces viability of KKLEB cystic fibrosis airway cells; hit rate 0.36% among 360,000; KKLEB CF airway cells viability, ATPlite luminescence, overnight; hits give low values; cells stimulated with P. aeruginosa culture filtrate; activity change (cytotoxicity), % at 5 µM; AID 602141;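 active means corrected activity change at or below -50% at 5 µM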
Peg3 prom inh-1: Peg3 promoter activity inhibition; AID 588405; inhibition, % at 20 µM; HeLa PEG-Prom luciferase reporter, luminescence, overnight; hit rate 1.7% among 360,000;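 active means inhibition of at least 50% at 20 µM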
TROY signal inh: inhibitors of TROY-dependent NF-kB signaling; inhibition, % at 10 µM; hit rate 0.98% among 360,000; Q293 LMP1-TROYcd NF-kB luciferase reporter, 4 h;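 active means compounds whose plate-normalised and pattern-corrected inhibition of the luciferase reporter signal at the single screening dose is 50% or more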
HIF-2a inh: blocks HIF-2a reporter activity. 786-0 RCC cells HIF-2a reporter, luciferase luminescence, overnight. inhibition, % at 18.8 µM. hit rate 0.72% among 360,000. AID 624352;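 active means inhibition of the luminescence signal of 40% or more relative to plate controls, in a single-dose primary screen at 18.75 µM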
CF NFkB inh: blocks PAF-induced NF-kB reporter in cystic fibrosis cells. KKLEB NF-kB-GFP reporter, GFP fluorescence overnight. inhibition, % at 5 µM. hit rate 0.86% among 360,000. AID 588850;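 active means at least 50% inhibition at 5 µM, scaled per plate between neutral and stimulator controls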;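 further: PAF is a Pseudomonas aeruginosa culture filtrate used as stimulus; plate controls were PAF-stimulated DMSO wells for no effect and unstimulated DMSO wells for full effect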
TWEAK Fn14 block: inhibitors of TWEAK-Fn14 interaction signaling | hit rate 2% among 360,000 | inhibition, % at 10 µM | TWEAK-stimulated Fn14 reporter cells, luciferase luminescence, 8 h | AID 1159606; in the data active means inhibition above about 50%
Peg3 prom inh-2: confirmation of Peg3 promoter inhibitors | shares compounds with Peg3 prom inh-1 | HeLa PEG-Prom luciferase reporter, luminescence, overnight | inhibition, % at 20 µM | hit rate 84% among 1,300 | AID 602417;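 active means at 20 µM dose, 40% or more inhibition averaged across four replicates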
* marks the source's active call; other numbers are inactive results; / = no result given. A selection: hits, their analogues and other compounds. The true share with any hit is near 4%.

SMILES | KKLEB cytotox | Peg3 prom inh-1 | TROY signal inh | HIF-2a inh | CF NFkB inh | TWEAK Fn14 block | Peg3 prom inh-2
CCc1nc2ccc(C(=O)Nc3cccc(OCC(=O)N(C)C)c3)cn2c1N(C)Cc1ccc(OC)cc1 | -13 | 72* | 5 | -3 | 18 | 4 | 42*
COc1ccc(N=CC2=C(O)c3ccccc3C2=O)c(OC)c1 | -77* | 74* | 83* | 55* | -15 | 102* | 21
Cc1cc(C)c2sc(N(CCCN(C)C)C(=O)c3ccc(S(=O)(=O)N(C)C4CCCCC4)cc3)nc2c1 | -14 | 107* | -24 | -9 | 42 | -39 | 98*
COc1cc(CNCCCN2CCOCC2)cc(Br)c1OCc1ccc(Cl)cc1 | -30 | 100* | -24 | 16 | 27 | -51 | 100*
CCN(CC)CCSc1nnc2c3cc(C)ccc3n(Cc3ccccc3)c2n1 | -6 | 64* | 5 | 14 | -31 | -8 | 46*
COc1ccc(Br)cc1CN(C)CC(=O)Nc1cccc(S(=O)(=O)N2CCCC2)c1 | -7 | 29 | 2 | 1 | 22 | -1 | /
O=C(N/N=C/c1ccc(Cl)c([N+](=O)[O-])c1)c1cc(-c2ccc3c4c(cccc24)CC3)n[nH]1 | 1 | 111* | 6 | 10 | -10 | 64* | 55*
CCOC(=O)c1c(C)[nH]c(C(=O)CSc2nnc(-c3ccncc3)n2CC)c1C | 0 | 21 | 13 | 22 | 19 | 22 | /
COc1ccc(-c2csc(NC(C)=O)n2)cc1OC | -12 | -15 | -7 | -39 | -1 | -21 | /
O=S(=O)(c1cccs1)N1CCN(c2ccnc3cc(Cl)ccc23)CC1 | -19 | 51* | 37 | 33 | 25 | 18 | 69*
CCN(CC)c1ccc2c(C)c(Cl)c(=O)oc2c1 | -9 | -36 | -38 | -71 | 5 | -17 | /
C=CCn1c(SCC(=O)c2[nH]c(C)c(C(=O)OCC)c2C)nc2scc(-c3ccc(OC)c(OC)c3)c2c1=O | -42 | 86* | 16 | 9 | 56* | -56 | 11
CN(C)c1ccc(/C=C2\SC(=O)N(CCc3nnc(N)s3)C2=O)cc1 | -45 | 72* | 77* | 58* | -20 | 94* | 54*
Cc1onc(-c2ccc(Cl)cc2Cl)c1-c1csc(N/N=C/c2ccccc2Cl)n1 | -26 | 65* | -20 | 28 | 20 | -16 | 37
Cc1cc2occ(CC(=O)N(C)CC(=O)Nc3c(C)cccc3C)c2cc1C | -6 | 2 | -8 | 13 | -1 | -12 | /
COCCN1CCN(C(=O)c2cc(COc3ccc(Cl)cc3OC)on2)CC1 | -7 | -311 | -124 | -229 | 4 | -4 | /
O=C(c1cc(-c2ccc(Cl)cc2Cl)on1)N1CCCCCC1 | -9 | -288 | -1 | -177 | 3 | 24 | /
COc1cc(C(=O)NCC(=O)NCCN2C(=O)S/C(=C\c3ccccc3Cl)C2=O)cc(OC)c1OC | -3 | -41 | -70 | -46 | -19 | -40 | /
CC(C)N1C(=O)C(=O)N(CC(=O)N(C)c2ccccc2)C1=O | 13 | -3 | -9 | 0 | -8 | 3 | /
O=C(CCCN1C(=O)/C(=C/c2ccccc2Cl)SC1=S)NNC(=O)c1ccc(Cl)cc1Cl | -8 | 66* | 37 | 73* | 3 | 17 | 43*
CCOC(=O)N1CCN(S(=O)(=O)c2ccc(C(=O)NNc3nc4c(C)cc(C)cc4s3)cc2)CC1 | -7 | 56* | -1 | 8 | -12 | -7 | 92*
CCOC(=O)Cn1c2ccc(OC)cc2c2nc3ccccc3nc21 | -46 | 88* | -2 | 16 | 26 | 8 | 33
Cc1ccc(C(C(=O)NCc2ccco2)N(C(=O)CNC(=O)c2cccs2)c2c(C)cccc2C)cc1 (configuration not stated) | -5 | 66* | 15 | 20 | 0 | -12 | 23
Cc1ccc(C(C[N+](=O)[O-])n2nc(C)cc2C)cc1 (configuration not stated) | -8 | 28 | -4 | 3 | 0 | 12 | /
COc1ccc2c(c1)N(C[C@H](C)CN(C)C)c1ccccc1S2 | -1 | -12 | -20 | 1 | 14 | 24 | /
SMILES | KKLEB cytotox | Peg3 prom inh-1 | TROY signal inh | HIF-2a inh | CF NFkB inh | TWEAK Fn14 block | Peg3 prom inh-2
COc1ccc(CC(=O)Nc2ccc(S(=O)(=O)N(C)C3CCN(C)CC3)cc2)cc1 | 6 | -16 | -15 | 6 | 7 | -18 | /
COc1ccccc1N1CCN(C(=O)c2sc3ncnc(N4CCN(c5ccccn5)CC4)c3c2C)CC1 | -22 | 84* | 23 | 7 | 12 | 28 | 74*
CCOC(=O)c1c(NC(=O)COc2ccccc2F)sc2c1CC(C)(C)NC2(C)C | -11 | 86* | 28 | 4 | 23 | 21 | 80*
CN(C)S(=O)(=O)NCC1CCCN(Cc2cc3ccccc3s2)C1 (configuration not stated) | -3 | 12 | -13 | 7 | -14 | -7 | /
O=C(O)CSc1nnc(-c2ccc3c(c2)OCO3)o1 | 2 | 9 | 4 | 22 | 10 | 1 | /
CCOc1ccc(-c2cc(CCCC(=O)NCCCOC)no2)cc1 | 5 | 4 | 8 | 32 | -5 | 1 | /
Cc1ccccc1CNC(=O)C1CCCN(c2nnc(C)c3c(C)n(-c4ccccc4)nc23)C1 (configuration not stated) | -6 | 63* | 28 | 25 | -7 | -16 | 81*
COc1ccc(C(=O)NCCN2CCOCC2)c(OC)c1OC | 3 | 0 | -1 | 12 | 11 | 8 | /
O=C(NCc1ccc(F)cc1)c1cc(C2CCCCN2C(=O)OCCF)on1 (configuration not stated) | 16 | 6 | -7 | 16 | 7 | -20 | /
CN(C)c1ccc(N=Nc2nc3ccccc3n2C)cc1 | -82* | 104* | 90* | 17 | -19 | 104* | 88*
CC(=O)c1cccc(NC(=O)C2Cc3c(-c4ccc(Cl)cc4)ccnc3O2)c1 (configuration not stated) | -2 | 21 | 33 | 13 | -14 | 23 | /
Cc1cccc(/C=C2/Sc3ccc(C(=O)NCCN4CCCC4)cc3NC2=O)c1 | -19 | 94* | -3 | 5 | 14 | -10 | 100*
COCCCN=Cc1c(-c2ccccc2)[nH]n(-c2nc3ccccc3s2)c1=O | -13 | -28 | -30 | -80 | -42 | -9 | /
CCCCNC(=O)C(C)N(CCN(C)C)C(=O)CCCN1C(=O)NC(c2ccc([N+](=O)[O-])cc2)C(C(=O)OCc2ccccc2)=C1C (configuration not stated) | -19 | 57* | 5 | -28 | 33 | -47 | 31
CN(Cc1nccn1C)C(=O)C1CCC(=O)N(Cc2cccc(C(F)(F)F)c2)C1 (configuration not stated) | -8 | -10 | -10 | 13 | 0 | -9 | /
CS(=O)(=O)N(CC(=O)N1CCCC1)c1cccc(C(F)(F)F)c1 | -1 | 6 | -9 | -9 | -19 | -1 | /
CC(C)c1ccc(/C=C/C(=O)Nc2nc3ccc([N+](=O)[O-])cc3s2)cc1 | -5 | 15 | -19 | -2 | -3 | -10 | /

Screening data from PubChem BioAssay.
